Experiment in all cases: yeast three-hybrid, YBZ-1, SC-Leu-His + 0.5 mM 3-AT, 4 days
Holding throughout (settings): tags: N-Gal4 AD-HA kept; label: inside an RPR1-promoter hybrid RNA with tandem MS2 sites; ssRNA

The target in one test is PUM1 PUF domain R7-LFD (Homo sapiens, UniProt Q14671 828-1176, S1079L;N1080F;E1083D). The method in brief: (§1)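 The interaction score is the logarithmic change in variant frequency from input to selection. It uses log2, with a pseudocount of 1 for absent variants, and frequencies came from PCR-amplified, Illumina-sequenced repeat regions. The libraries were Pumilio-1 PUF domains randomized at the three base-contacting residues per repeat, co-expressed with matching RNA elements in strain YBZ-1 (LexA–MS2 coat fusion, HIS3 reporter). Plating lasted four days on SC-Leu (input) or SC-Leu-His + 0.5 mM 3-AT (selection).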

Another test concerns the target PUM1 PUF domain R5-WGF (Homo sapiens, UniProt Q14671 828-1176, C1007W;R1008G;Q1011F). The method in brief: as §1
In a further test the target is T1, PUM1 PUF domain R6-WWA (Homo sapiens, UniProt Q14671 828-1176, N1043W;Y1044W;Q1047A).
T1 sequence: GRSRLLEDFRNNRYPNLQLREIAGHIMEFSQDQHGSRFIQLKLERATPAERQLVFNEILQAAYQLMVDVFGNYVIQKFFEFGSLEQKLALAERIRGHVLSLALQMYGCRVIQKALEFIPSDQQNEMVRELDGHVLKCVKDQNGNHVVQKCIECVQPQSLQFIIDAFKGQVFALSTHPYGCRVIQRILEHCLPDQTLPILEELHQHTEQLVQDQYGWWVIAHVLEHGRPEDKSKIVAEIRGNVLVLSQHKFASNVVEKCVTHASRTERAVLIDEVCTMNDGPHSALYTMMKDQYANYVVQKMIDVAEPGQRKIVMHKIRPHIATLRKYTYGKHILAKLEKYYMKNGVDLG
The method in brief:
as §1

The next test concerns the target PUM1 PUF domain R5-DWM (Homo sapiens, UniProt Q14671 828-1176, C1007D;R1008W;Q1011M). An outline of the steps:
as §1

A further test deals with PUM1 PUF domain R8-RWH (Homo sapiens, UniProt Q14671 828-1176, N1122R;Y1123W;Q1126H). An outline of the steps: as §1
The next test has as its target PUM1 PUF domain R3-VYY (Homo sapiens, UniProt Q14671 828-1176, C935V;R936Y;Q939Y). The method in brief: as §1
In the next test the target is PUM1 PUF domain R3-QPG (Homo sapiens, UniProt Q14671 828-1176, C935Q;R936P;Q939G). An outline of the steps:
as §1

A further test has as its target PUM1 PUF domain R4-DHN (Homo sapiens, UniProt Q14671 828-1176, N971D;Q975N). An outline of the steps:
as §1

A further test concerns the target PUM1 PUF domain R4-WGD (Homo sapiens, UniProt Q14671 828-1176, N971W;H972G;Q975D). The method in brief: as §1
A further test has as its target PUM1 PUF domain R5-QCR (Homo sapiens, UniProt Q14671 828-1176, C1007Q;R1008C;Q1011R). The method in brief: as §1

On to “GGCUAGAACUAGUGGAUCCCCCGGCGCCCGGCGGCUCGAGCCCGGGUAAGUUUAAAUAGUCUGCAUGCCGCCGGGCGCCAUGCCUGCAGGUCGACUCUAGAAAACAUG”, for which the binding signal with PUM1 PUF domain R7-LFD is 2.92 log2 enrichment (interaction score).
In the case of “GGCUAGAACUAGUGGAUCCCCCGGCGCCCGGCGGCUCGAGCCCGGGUAAGUGUGAAUAGUCUGCAUGCCGCCGGGCGCCAUGCCUGCAGGUCGACUCUAGAAAACAUG”, the binding signal with PUM1 PUF domain R5-WGF was 4.79 log2 enrichment (interaction score).
For “GGCUAGAACUAGUGGAUCCCCCGGCGCCCGGCGGCUCGAGCCCGGGUAAGUGAAAAUAGUCUGCAUGCCGCCGGGCGCCAUGCCUGCAGGUCGACUCUAGAAAACAUG”, the binding signal in the test with PUM1 PUF domain R6-WWA was 2.47 log2 enrichment (interaction score).
“GGCUAGAACUAGUGGAUCCCCCGGCGCCCGGCGGCUCGAGCCCGGGUAAGUGUAAAUAGUCUGCAUGCCGCCGGGCGCCAUGCCUGCAGGUCGACUCUAGAAAACAUG”: the binding signal was 4.79 log2 enrichment (interaction score) with PUM1 PUF domain R6-WWA, 2.57 log2 enrichment (interaction score) with PUM1 PUF domain R5-DWM and 4.7 log2 enrichment (interaction score) with PUM1 PUF domain R8-RWH.
For the sequence “GGCUAGAACUAGUGGAUCCCCCGGCGCCCGGCGGCUCGAGCCCGGGUAAGUGUAAUUAGUCUGCAUGCCGCCGGGCGCCAUGCCUGCAGGUCGACUCUAGAAAACAUG”, the figures for the binding signal with PUM1 PUF domain R3-VYY and with PUM1 PUF domain R3-QPG were 5.47 log2 enrichment (interaction score) and 3.7 log2 enrichment (interaction score), respectively.
Consider “GGCUAGAACUAGUGGAUCCCCCGGCGCCCGGCGGCUCGAGCCCGGGUAAGUGUACAUAGUCUGCAUGCCGCCGGGCGCCAUGCCUGCAGGUCGACUCUAGAAAACAUG”, for which the binding signal in the test with PUM1 PUF domain R4-DHN is 2.6 log2 enrichment (interaction score).
In the case of “GGCUAGAACUAGUGGAUCCCCCGGCGCCCGGCGGCUCGAGCCCGGGUAAGUGUAUAUAGUCUGCAUGCCGCCGGGCGCCAUGCCUGCAGGUCGACUCUAGAAAACAUG”, the binding signal with PUM1 PUF domain R4-DHN was 4.74 log2 enrichment (interaction score); in the test with PUM1 PUF domain R4-WGD, 4.21 log2 enrichment (interaction score).
In the case of “GGCUAGAACUAGUGGAUCCCCCGGCGCCCGGCGGCUCGAGCCCGGGUAAGUGUCAAUAGUCUGCAUGCCGCCGGGCGCCAUGCCUGCAGGUCGACUCUAGAAAACAUG”, in the test with PUM1 PUF domain R5-QCR, the binding signal is 4.97 log2 enrichment (interaction score).
Still for that read-out and setting: under “GGCUAGAACUAGUGGAUCCCCCGGCGCCCGGCGGCUCGAGCCCGGGUAAGUGUUAAUAGUCUGCAUGCCGCCGGGCGCCAUGCCUGCAGGUCGACUCUAGAAAACAUG” stands 3.91 log2 enrichment (interaction score).
As to “GGCUAGAACUAGUGGAUCCCCCGGCGCCCGGCGGCUCGAGCCCGGGUAAGCGUAAAUAGUCUGCAUGCCGCCGGGCGCCAUGCCUGCAGGUCGACUCUAGAAAACAUG”, in the test with PUM1 PUF domain R8-RWH, the binding signal was 5.97 log2 enrichment (interaction score).

The values above are taken from PMC8384837, “Expanding the binding specificity for RNA recognition by a PUF domain”.
